Results reported in PubChem BioAssay (NCATS).
Unmarked numbers belong to inactive results. The call rests on the fitted dose curve; in most records, active means well fitted curve in the direction sought with a large enough effect; inconclusive means small, poorly fitted or top-dose-only effect, or another doubt; inactive means no such curve, though single readings can be large; an effect the other way counts as inactive or inconclusive. Results filed as inconclusive are left out.

Target: ATP-dependent 6-phosphofructokinase (Trypanosoma brucei brucei) (UniProt O15648)
Sequence (O15648 whole entry, looked up): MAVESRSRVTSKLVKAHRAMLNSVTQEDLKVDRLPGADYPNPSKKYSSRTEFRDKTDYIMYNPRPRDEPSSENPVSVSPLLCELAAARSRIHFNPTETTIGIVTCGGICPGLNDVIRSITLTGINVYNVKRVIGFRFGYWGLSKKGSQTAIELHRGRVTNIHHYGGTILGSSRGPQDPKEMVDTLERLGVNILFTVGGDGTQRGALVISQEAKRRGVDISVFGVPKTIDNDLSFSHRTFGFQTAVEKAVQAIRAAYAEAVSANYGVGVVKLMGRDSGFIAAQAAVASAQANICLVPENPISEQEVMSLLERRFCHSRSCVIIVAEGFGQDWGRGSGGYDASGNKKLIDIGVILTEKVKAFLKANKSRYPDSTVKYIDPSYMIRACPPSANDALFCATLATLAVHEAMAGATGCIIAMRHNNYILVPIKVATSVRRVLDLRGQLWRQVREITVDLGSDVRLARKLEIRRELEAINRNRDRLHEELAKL
Assay: qHTS Assay to Find Inhibitors of T. brucei phosphofructokinase: hit validation (AID 492961);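 further: luminescence reports ADP formed as PFK phosphorylates fructose-6-phosphate with ATP; on the % scale 0 is the no-effect control and ±100 the full control effect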
Conditions: T. brucei PFK, ADP-Glo luminescence; series mostly up to 51.4 µM; activity change, negative = inhibition: at the top concentration
Procedure, shortened: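 Measures ADP output of PFK (1.25 nM) at 0.1 mM ATP, 0.5 mM F6P, pH 8.0 TEA buffer with 5 mM MgCl2. No-enzyme wells define full inhibition; uninhibited enzyme wells define zero.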

SMILES	activity change, negative = inhibition
NCCc1cc(O)c(O)cc1O	-17.6%
Cn1c(CCCC(=O)O)nc2cc(N(CCCl)CCCl)ccc21	21.1%
C[C@]12C/C(=C/O)C(=O)C[C@@H]1CC[C@@H]1[C@@H]2CC[C@@]2(C)[C@H]1CC[C@]2(C)O	-3.79%
CCC(C(N)=O)N1CCCC1=O (stereo unspecified)	9.05%
CC(C)(N)Cc1ccc(Cl)cc1	-8.96%
CCN(CC)CCOC(=O)C(O)(c1ccccc1)c1ccccc1	4.3%
CC(C)(C)NCC(O)c1cc(Cl)c(N)c(Cl)c1 (stereo unspecified)	14.1%
CC(C)CC(N(C)C)C1(c2ccc(Cl)cc2)CCC1 (stereo unspecified)	6.03%
CC(=O)Nc1cc([As](=O)(O)O)ccc1O	-13.1%
NP(N)(=O)NC(=O)c1ccc(F)cc1	1%
CN(C)CCc1ccc(O)cc1	0%
O=P1(NCCCl)OCCCN1CCCl (stereo unspecified)	6.77% [at 24.3 µM]
O=C(NC(O)C(Cl)(Cl)Cl)NC(O)C(Cl)(Cl)Cl (stereo unspecified)	2.25%
CC[N+]1(C)CCCC(OC(=O)C(O)(c2ccccc2)c2ccccc2)C1 (stereo unspecified)	-0.842%
C#CCOC(C(=O)OCCN(C)C)(c1ccccc1)c1ccccc1	4.65%

Tested on: not listed separately
Assay: Inducers of the Endoplasmic Reticulum Stress Response (ERSR) in human glioma: Validation (AID 504836); further: 0% is about no effect
Conditions: human glioma cells, ER stress response reporter; series mostly up to 38.3 µM; activation: at the top concentration
Procedure, shortened: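 ERSR induction read as luciferase luminescence (Bright-Glo, 10 min at room temperature) in stably transfected human U87-MG glioma cells exposed to compounds for 16 h, using GRP78 as sensor.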

SMILES	activation [%]
COc1ccc(Cl)cc1C(=O)NCCc1ccc(S(=O)(=O)NC(=O)NC2CCCCC2)cc1	-2.98
Cc1cn[nH]c1	-1.52
CN(Cc1cnc2nc(N)nc(N)c2n1)c1ccc(C(=O)N[C@@H](CCC(=O)O)C(=O)O)cc1	-1.01
Fc1ccc([C@@H]2CCNC[C@H]2COc2ccc3c(c2)OCO3)cc1	-1.25
CC[N+](C)(C)c1cccc(O)c1	-2.23
CC(C)[N+](C)(CCOC(=O)C1c2ccccc2Oc2ccccc21)C(C)C	-1.89
OCCN1CCN(CCCN2c3ccccc3Sc3ccc(Cl)cc32)CC1	-1.56
Cc1cccc(C)c1OCC(C)N (stereo unspecified)	-5.14
CCCCNC(=O)NS(=O)(=O)c1ccc(C)cc1	-2.69
NC(=O)NO	-2.42
O=C1N=C(O)CN1/N=C/c1ccc(-c2ccc([N+](=O)[O-])cc2)o1	0.223
CC(C)NCC(O)COc1ccc(CCOCC2CC2)cc1 (stereo unspecified)	-0.458
COC(=O)Nc1nc2ccc(C(=O)c3cccs3)cc2[nH]1	-2.66
CC#C[C@]1(O)CC[C@H]2[C@@H]3CCC4=CC(=O)CCC4=C3[C@@H](c3ccc(N(C)C)cc3)C[C@@]21C	-0.257
COc1cc2nc(N(C)CCCNC(=O)C3CCCO3)nc(N)c2cc1OC (stereo unspecified)	-4.79
CC(C(=O)O)c1cccc(C(=O)c2ccccc2)c1 (stereo unspecified)	-1.11
Cc1ccccc1N1C(=O)c2cc(S(N)(=O)=O)c(Cl)cc2NC1C (stereo unspecified)	-3.24
O=NN(CCCl)C(=O)NCCCl	1.26
CCCNC(=O)NS(=O)(=O)c1ccc(Cl)cc1	-3.76
N[C@@H]1CONC1=O	0.346
CN(C)C(=O)C(CCN1CCC(O)(c2ccc(Cl)cc2)CC1)(c1ccccc1)c1ccccc1	-6.67
